Compound activity deposited in PubChem by National Center for Advancing Translational Sciences (NCATS).
BAZ2B block = BAZ2B (human) inhibition; Potency, µM (top dose mostly 114 µM), without a hit: at the highest dose activity change, negative = inhibition, most hits filed as inhibitors; AlphaScreen BAZ2B-H3K14Ac peptide displacement; Q9UIF8; hit rate 4.4% among 360,000; note: potency is the fitted concentration of half-maximal effect; % is set by controls: 0 for no effect and ±100 for the full control effect; nearly all actives have a fitted effect of over 60% in size
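AlphaScreen displacement: compounds (up to 110uM) incubated 30 min at room temperature with a preformed 50 nM BAZ2B/50 nM biotinylated H3K14Ac peptide complex in PBS pH 7.4 with Tween-20. Donor and acceptor beads at 10 ug/mL final added, 20 min light-protected before reading.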
JMJD2A Tudor inh = blocks the human JMJD2A Tudor domain | hit rate 4.4% among 390,000 | Potency, µM (series often up to 114 µM), for the others: at the highest dose activity change, negative = inhibition, actives largely listed as inhibitors | O75164 | AlphaScreen JMJD2A-Tudor / H3K4me3 peptide binding; note: potency is the fitted concentration of half-maximal effect; % is set by controls: 0 for no effect and ±100 for the full control effect; nearly all actives have a fitted effect of over 50% in size
HP1b chromo inh = blocks HP1-beta chromodomain binding to methylated histone tails. Potency, µM (highest dose often 114 µM), for inactives: top-dose activity change, negative = inhibition, hits mostly inhibitors. AlphaScreen HP1-beta / biotin-H3K9me3 peptide binding. P83916. hit rate 0.56% among 390,000; note: potency is the fitted concentration of half-maximal effect; nearly all actives have a fitted effect of over 70% in size
Target sequence (P83916 whole entry, looked up): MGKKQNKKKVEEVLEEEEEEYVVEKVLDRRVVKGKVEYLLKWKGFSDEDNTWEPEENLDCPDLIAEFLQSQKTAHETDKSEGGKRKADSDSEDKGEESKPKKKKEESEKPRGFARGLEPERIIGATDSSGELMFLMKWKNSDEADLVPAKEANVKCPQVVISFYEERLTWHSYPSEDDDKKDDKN
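AlphaScreen: HP1-beta (50 nM) preformed 30 min with biotin-H3(1-18)K9me3 peptide (50 nM) in PBS pH 7.4, 0.01% Tween-20. Compound added for 30 min at RT, then streptavidin donor/nickel chelate acceptor beads (10 ug/mL) for 30 min.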
G9a block = G9a (human) methyltransferase inhibition. Potency, µM (top dose mostly 102 µM), without a hit: at the top dose activity, negative = inhibition, most hits filed as inhibitors. hit rate 8.8% among 350,000. G9a H3K9 monomethylation, AlphaScreen, 2 h; note: potency is the fitted concentration of half-maximal effect; % is set by controls: 0 for no effect and ±100 for the full control effect; nearly all actives have a fitted effect of over 75% in size
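Signal arises when biotinylated H3K9 peptide, once monomethylated, bridges streptavidin donor and antibody-captured acceptor beads. Enzyme at 20 nM was preincubated 15 min with test compounds; peptide 500 nM and SAM 20 uM then reacted for 2 h.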
PLK1 PBD inh = PLK1 (human) polo-box domain binding inhibition; Potency, µM, inactives show max response, negative = inhibition, actives largely listed as inhibitors; AID 720504; Plk1 PBD binding of FITC phosphopeptide, fluorescence polarization; hit rate 2.8% among 360,000; note: potency is the fitted concentration of half-maximal effect; series mostly up to about 57 µM; % is set by controls: 0 for no effect and ±100 for the full control effect; nearly all actives have a fitted effect of over 65% in size
Target sequence (P53350 whole entry, looked up, the tested form may be a part): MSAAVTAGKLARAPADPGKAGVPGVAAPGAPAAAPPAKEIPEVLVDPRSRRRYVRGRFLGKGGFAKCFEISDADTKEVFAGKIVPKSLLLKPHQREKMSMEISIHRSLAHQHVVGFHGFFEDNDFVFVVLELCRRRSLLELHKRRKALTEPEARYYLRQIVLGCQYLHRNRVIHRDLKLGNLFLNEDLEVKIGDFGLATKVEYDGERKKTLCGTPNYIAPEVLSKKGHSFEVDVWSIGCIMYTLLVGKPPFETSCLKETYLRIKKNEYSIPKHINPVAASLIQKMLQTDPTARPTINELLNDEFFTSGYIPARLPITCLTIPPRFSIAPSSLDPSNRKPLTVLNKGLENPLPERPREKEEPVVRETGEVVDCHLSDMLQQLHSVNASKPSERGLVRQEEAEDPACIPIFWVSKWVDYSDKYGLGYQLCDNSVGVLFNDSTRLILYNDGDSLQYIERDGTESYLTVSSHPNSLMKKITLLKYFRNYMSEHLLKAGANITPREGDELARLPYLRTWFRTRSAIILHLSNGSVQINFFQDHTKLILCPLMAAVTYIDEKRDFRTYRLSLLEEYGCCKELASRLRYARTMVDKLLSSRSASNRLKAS
PI5P4K alpha inh = inhibitors of human PI5P4K alpha. P48426. PI5P4Kalpha enzyme, ADP-Glo luminescence, 60 min; stronger effect = lower value. max response, %. hit rate 1.2% among 330,000; active = max response of -50% or lower; inconclusive = between -30% and -50%; inactive = -30% or higher; note: value at the top dose of about 77 µM; % is set by controls: 0 for no effect and ±100 for the full control effect
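ADP-Glo luminescence end-point after a 60 min room-temperature kinase reaction. PI5P4Kalpha and substrate in HEPES pH 7.4 buffer with EGTA, 0.1% CHAPS and 5% DMSO; ATP at 5 microM final.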
TbPYK inh = confirmation of Trypanosoma brucei pyruvate kinase inhibitors; shares compounds with PLK1 PBD inh; recombinant TbPYK, Kinase-Glo ATP luminescence; Potency, µM (top dose mostly 76.9 µM), without a hit: at the highest dose activity change, negative = inhibition, usual class: inhibitors; hit rate 67% among 890; note: potency is the fitted concentration of half-maximal effect; % is set by controls: 0 for no effect and ±100 for the full control effect; nearly all actives have a fitted effect of over 70% in size
TbPYK ADP-Glo = inhibits T. brucei pyruvate kinase in orthogonal ADP-Glo assay; shares compounds with PLK1 PBD inh; recombinant TbPYK, ADP-Glo luminescence, 60 min; Potency, µM (series often up to 76.9 µM), without a hit: top-dose activity change, negative = inhibition, actives largely listed as inhibitors; hit rate 62% among 890; note: potency is the fitted concentration of half-maximal effect; % is set by controls: 0 for no effect and ±100 for the full control effect; nearly all actives have a fitted effect of over 75% in size
The depositor's hits bear a star; ? = inconclusive; nt = not tested or not shown; ! = a repeat was not active; [ ] = dose if it differs, or a comment. Only some compounds are listed: those with a hit (about 12% of all), similar ones and a draw of the others. Unless noted, calls come from the whole dose curve; as a rule, active = well fitted curve in the direction sought with a large enough effect; inconclusive = small, poorly fitted or top-dose-only effect, or another doubt; inactive = no such curve, though single readings can be large; an effect the other way counts as inactive or inconclusive.

SMILES | BAZ2B block | JMJD2A Tudor inh | HP1b chromo inh | G9a block | PLK1 PBD inh | PI5P4K alpha inh | TbPYK inh | TbPYK ADP-Glo
O=C(/C=C1\C(=O)Nc2ccccc21)/C=C1\C(=O)Nc2ccccc21 | 45µM* | ? | -1% | 7.1µM* | 8.4µM* | -83* | 18µM* | 18µM*
CC(=O)Nc1ccc(C(=O)CSc2nnc(-c3ccc(O)cc3)n2CC2CCCO2)cc1 (stereo not drawn) | -28% | 79µM* | -14% | 20µM* | -17% | nt | 16µM* | ?
C/C(=N\NC1=NCCN1)c1ccc(Cl)cc1 | -3% | -15% | -1% | -1% | -5% | -3 | nt | nt
COc1cccc(-n2nnnc2SCC(=O)Nc2ccc(OC)cc2OC)c1 | 0% | 9% | 18% | 39% | 5% | -6 | nt | nt
CCCN1C(=O)S/C(=C\c2ccc(N3CCOCC3)o2)C1=O | -38% | ? | ? | 4µM* | 105% | -26 | ? | 40µM*
CCOC(=O)C(=C1Nc2ccccc2N1)n1c(-c2ccco2)nc2ccccc21 | nt | nt | nt | nt | ? | -66* | -72% | 35µM*
O=C(CSc1nc2ccc([N+](=O)[O-])cc2[nH]1)NC1CCCCC1 | -6% | -21% | 27% | 9%[59 µM] | -8% | nt | nt | nt
COC(=O)c1ccc2c(c1)c(-c1ccccc1)c(-c1ccccc1)n2C | nt | -20% | 79% | nt | -7% | 2 | nt | nt
COc1ccc(C(=O)CSc2nnc(-c3ccco3)c(-c3ccco3)n2)cc1 | 20µM* | 22µM* | ? | 8.9µM* | 27µM* | -57* | 25µM* | 35µM*
Cn1cc(CN2CCC(C(=O)NC(c3ccc(F)cc3)c3ccc4ccccc4n3)CC2)c2ccccc21 (stereo not drawn) | nt | nt | nt | nt | 1% | -18 | nt | nt
O=C1ON=C(c2ccccc2)/C1=C/c1ccc(-c2ccccc2[N+](=O)[O-])o1 | 22µM* | 28µM* | 50µM* | 7.1µM* | 0.95µM* | -78* | 32µM* | ?
Cc1ccc(-c2cc(C(=O)N3CCOCC3)c3ccccc3n2)o1 | nt | -29% | -16% | nt | -28% | -7 | ? | ?
Cc1ccc(C(=O)Nc2ccc(N3CCCCC3)cc2)cc1 | nt | -20% | 21% | nt | nt | nt | nt | nt
Cc1ccc(/C=C2/NC(=O)N(Cc3ccccc3F)C2=O)o1 | 3% | ? | -7% | 32µM* | -3% | -14 | ? | 35µM*
CCCC(=O)NC1=C(Cl)C(=O)c2ccccc2C1=O | nt | 1.8µM* | 7.1µM* | nt | 3µM* | -58* | 7.1µM* | 7.1µM*
Clc1ccc2scc(CN3CCCCC3)c2c1 | 5% | -13% | 31% | -4%[59 µM] | -18% | -2 | nt | nt
COc1cccc(Nc2ccc(N3CCCCC3)cc2)c1OC | 14µM* | 32µM* | 32µM* | -23%[0.501 µM] | nt | nt | ? | ?
CC1=CC(=Nc2c(C)n(C)n(-c3ccccc3)c2=O)C=C(C)C1=O | -71% | -27% | ? | 40µM* | -5% | -20 | -26% | -7%
Oc1ccc(/C=N/Nc2nccnc2Cl)cc1 | -2% | -6%[57.1 µM] | -10% | 5%[12.7 µM] | -11% | -65* | 16µM* | 13%
COc1ccc(S(=O)(=O)N2CCC(n3c(C)nc4cccnc43)CC2)cc1Cl | 3% | -6% | 56% | 0%[59 µM] | nt | nt | nt | nt
O=C(N/N=C/c1ccccc1)c1[nH]ncc1Br | nt | -17%[11.4 µM] | 31% | -26% | -8% | -12 | -27% | 1%
NC(=O)c1c(NC(=O)c2ccccc2F)sc2c1CCC2 | nt | nt | nt | nt | -4% | ? | nt | nt
CCN(CC)C(=O)OCCc1cc2ccccc2c(=O)o1 | 4% | -13% | 36% | 12%[0.501 µM] | -27% | -22 | nt | nt
CCCCCCC(=O)N(O)C1CC(=O)N(c2ccc(F)cc2)C1=O (stereo not drawn) | -8% | 50µM* | 35µM* | nt | 27µM* | -25 | ? | ?
Cc1ccc(O)c(NC2=C(Cl)C(=O)N(Cc3ccccc3)C2=O)c1 | 45µM* | 4µM* | 16µM* | 6.3µM* | 3µM* | -20 | 16µM* | 20µM*
SMILES | BAZ2B block | JMJD2A Tudor inh | HP1b chromo inh | G9a block | PLK1 PBD inh | PI5P4K alpha inh | TbPYK inh | TbPYK ADP-Glo
Cc1cc(C(=O)C(C)OC(=O)C2=NNC(=O)CC2)c(C)n1-c1ccc(OC(F)F)cc1 (stereo not drawn) | ? | ? | -25% | -33%[59 µM] | -6% | -3 | nt | nt
NC(=O)c1ccccc1NC(=O)c1cccc(C(=O)Nc2ccccc2C(N)=O)n1 | nt | -33% | 46% | nt | -4% | 4 | nt | nt
CCN(C(=O)CSc1nnc(-c2ccccc2OC)n1N)c1c(N)n(Cc2ccccc2)c(=O)[nH]c1=O | nt | -19% | 31% | nt | -9% | 0 | nt | nt
CCc1sc(C(C2C(=O)CC(C)(C)CC2=O)C2C(=O)CC(C)(C)CC2=O)cc1[N+](=O)[O-] | ? | -12% | 35% | nt | 1.7µM* | ? | 16µM* | 32µM*
Cc1c([N+](=O)[O-])cc(N2C(=O)C=CC2=O)cc1[N+](=O)[O-] | nt | 22µM* | 35µM* | nt | 2.7µM* | -66* | 4µM* | 7.9µM*
COc1ccc(N2C(=O)/C(=C/c3cccs3)NC2=S)cc1 | ? | 79µM* | ? | 1.8µM* | 2.7µM* | ? | 8.9µM* | 13µM*
CCCCCCCCCCCCCC(=O)N[C@@H](C)[C@H](O)c1ccccc1 | nt | nt | nt | 28%[59 µM] | nt | nt | nt | nt
CCOC(=O)C1=C(C)c2ccccc2N(C(=O)OC)C1(C)C(=O)OCC (stereo not drawn) | nt | -2% | 51% | 26% | ? | -29 | 32µM* | 40µM*
COc1ccc(S(=O)(=O)N2CCN(Cc3ccc(OC)c(OC)c3)CC2)cc1 | 7% | -8% | 55% | nt | ? | 3 | nt | nt
CC(=O)c1ccc(NC(=O)CSc2nc(=O)cc(N)n2-c2ccccc2)cc1 | -37% | -23% | 17% | -5% | -3% | -24 | nt | nt
O=C(O)c1cccc(N2C(=O)C=CC2=O)c1 | nt | nt | nt | nt | 12µM* | ? | 25µM* | 35µM*
Fc1cccc(/C=N/Nc2nccnc2Cl)c1 | -2% | -19% | 45% | 36% | -22% | ? | ? | 0%
CCOC(=O)Cn1c(=O)c(-c2ccccc2N)nc2ccccc21 | -17% | -26% | 64% | 15%[12.7 µM] | -10% | 0 | nt | nt
